Measurements from PubChem BioAssay AID1568 (National Center for Advancing Translational Sciences (NCATS), 2009).
Inconclusive results are not listed. Entries that show only a call come without a potency. Active and inactive are the calls of the source. The call rests on the fitted dose curve; in most records, active means well fitted curve in the direction sought with a large enough effect; inconclusive means small, poorly fitted or top-dose-only effect, or effect the other way, or another doubt; inactive means no such curve, though single readings can be large or run the other way.

assay: Cell Viability Secondary Assay to Characterize qHTS Inhibitors of the Interaction of Thyroid Hormone Receptor and Steroid Receptor Coregulator 2; details: cell viability counter-screen, qHTS titration; series mostly up to 29.9 µM
Excerpt: NIH Molecular Libraries Probe Production Network [MLPCN]
NIH Chemical Genomics Center [NCGC]
Assay Provider: R. Kip Guy, St. Jude Children's Research Hospital
Thyroid receptor (TR) regulates many homeostatic processes including basal metabolism, cardiovascular function, body weight, and lipid trafficking. TR modulators are potential therapeutics for obesity and hyperlipidemias but current thyroid analogs have undesirable side effects, particularly cardiac stimulation. This secondary assay characterized selected actives identified in the qHTS for Inhibitors of the Interaction of Thyroid Hormone Receptor and Steroid Receptor Coregulator 2. The human follicular thyroid carcinoma cell line WRO (kindly provided by Dr. M. D. Ringel) stably expresses TRbeta and a luciferase reporter gene fused to TR response element. The effect of compounds on the viability of these cells was assessed by measuring ATP levels. Compounds that reduce cell viability are likely cytotoxic.
NCGC Assay Protocol Summary:
Cells were maintained in RPMI 1640 culture medium supplemented with 10% heat-inactivated FBS, 0.33 mg/ml hygromycin, 0.33 mg/ml geneticin, 50 units/ml penicillin, 50 ug/ml streptomycin. Cells were harvested and resuspended at 330,000 cells/ml in assay medium (50% DMEM 50% F-12 medium without Phenol-Red (Cellgro #16-405-CV), L-glutamine, 10% heat inactivated and charcoal treated FBS, 100 uM non-essential amino acid, 50 units/ml penicillin, 50 ug/ml streptomycin). Cells were dispensed at 10,000 cells/30 ul/well into 384 well plates (Corning 3917) and incubated 12 h at 37 C and 5% CO2. Compounds and T3 (100nM final concentration) were added using a pin tool and plates were incubated 16 h incubation at 37 C and 5% CO2. Following incubation, plates were equilibrated at ambient temperature for 30 min, 20 ul of CellTiter-Glo (Promega) was added and luminescence was detected by an EnVision (PerkinElmer).

| Structure (SMILES) | Potency |
| --- | --- |
| CCCCOc1ccc(C(=O)CCN2CCOCC2)cc1 | inactive |
| Cc1cc(C)cc(OCC(=O)NCCc2nc3ccccc3[nH]2)c1 | inactive |
| COc1ccc2c(c1)-c1nc(/N=C/c3c(O)ccc4ccccc34)sc1CC2 | inactive |
| CCC(C)NC(=O)COC(=O)c1csc2c1CCCC2 (stereo not given) | inactive |
| CC(=O)NC1N=C(C)N(c2ccccc2)C1=O (stereo not given) | inactive |
| CC1(C)CC(=O)C(N=Nc2cccc(S(=O)(=O)N3CCOCC3)c2)=C(O)C1 | inactive |
| CN(CCO)c1nc(N)c2c(N)nc3c(c2c1C#N)CC(=O)N3C1CCCC1 | inactive |
| CCCc1nc2c(=O)n(C)c(=O)nc-2n(C)n1 | 0.794 µM (active) |
| O=C(O)/C=C/C(=O)Nc1ccc(OC(F)(F)F)cc1Br | inactive |
| Cc1cc2c(NC(=O)Nc3ccccc3)cccc2nn1 | inactive |
| COc1ccc(C(=O)/C=C/Nc2ccc(S(=O)(=O)Nc3ncccn3)cc2)cc1 | inactive |
| CC1=NN(c2ccc(F)cc2)C(=O)C1C(c1cccc(O)c1)c1c(C)[nH]n(-c2ccc(F)cc2)c1=O (stereo not given) | inactive |
| CCOc1cc(C(c2c(C)[nH][nH]c2=O)c2c(C)[nH][nH]c2=O)ccc1OS(=O)(=O)c1ccc(C)cc1 | inactive |
| COn1c2c(c3c4nonc4ccc31)CCCC2 | inactive |
| CCC(NC(=O)Nc1ccc(O)cc1)(C(F)(F)F)C(F)(F)F | inactive |
| Cn1c(-c2ccc(=O)[nH]c2)nc2ccccc21 | inactive |
| CC1(C)C(N(O)C(=O)Nc2ccc(Cl)cc2)N(c2ccc(Cl)cc2)C(=O)N1CC(=O)NN (stereo not given) | inactive |
| Nc1cc(-c2ccncc2)c[nH]c1=O | inactive |
| Oc1ccc2ccccc2c1/C=N/c1nccs1 | inactive |
| Nc1cnccc1C(=O)O | inactive |

| Structure (SMILES) | Potency |
| --- | --- |
| CN1c2ccccc2C(C)(C)C12C=Nc1c(cc(N3CCOCC3)c3ccccc13)O2 (stereo not given) | inactive |
| Cc1[nH][nH]c(=O)c1C(c1ccc(-c2ccccc2C(=O)O)o1)c1c(C)[nH][nH]c1=O | inactive |
| CS(=O)(=O)c1ccc(C(=O)OCC(=O)NC(=O)C2CCCCC2)cc1[N+](=O)[O-] | inactive |
| COc1ccc(C(=O)Oc2ccc(C(c3c(C)[nH][nH]c3=O)c3c(C)[nH][nH]c3=O)cc2OC)cc1 | inactive |
| COc1cc(C(c2c(C)[nH][nH]c2=O)c2c(C)[nH][nH]c2=O)ccc1OC(=O)c1ccccc1OC | inactive |
| CCN(C(=O)C1CCCN(c2ncnc3onc(-c4ccc(F)cc4)c23)C1)c1ccccc1 (stereo not given) | inactive |
| CC(NC(=O)Nc1ccc(O)cc1)(C(F)(F)F)C(F)(F)F | inactive |
| CCOc1cc(C(c2c(C)[nH][nH]c2=O)c2c(C)[nH][nH]c2=O)ccc1OC(=O)c1cccc([N+](=O)[O-])c1 | inactive |
| C=CCNC(=O)/C(C#N)=C\c1cc(Cl)c(OCC)c(OC)c1 | inactive |
| Nc1cccnc1Sc1cc(Cl)c(Cl)cc1Cl | inactive |
| CCOC(=O)c1cnc2nc(NCc3ccc(OC)c(OC)c3)[nH]n2c1=O | inactive |
| O=C(O)C1C2C=CC(O2)C1C(=O)Nc1ccc(S(=O)(=O)N2CCc3ccccc32)cc1 (stereo not given) | inactive |
| Cc1c(C#N)c(O)n(CCO)c(=O)c1N=Nc1ccc2c(c1)COC2=O | inactive |
| Cn1c(=O)[nH]c2nnc(-c3ccc(Cl)c(Cl)c3)nc2c1=O | inactive |
| C/C(=C\C(=O)c1ccccc1)Nc1ccc(O)cc1 | inactive |
| O=C(/C=C/c1ccco1)NC(=S)Nc1cc(C(F)(F)F)ccc1N1CCOCC1 | inactive |
| O=C(O)/C=C/C(=O)Nc1ccc(SC(F)(F)C(F)(F)C(F)(F)F)cc1 | inactive |
| COc1ccc(-c2nc(CS(=O)CC(=O)NCc3ccccn3)c(C)o2)cc1 (stereo not given) | inactive |
| CN1CCc2ccc3c4c2[C@]1(C)Cc1cccc(c1-4)OCO3 | 8.91 µM (active) |
| Cc1cc(N=Cc2c(O)ccc3ccccc23)no1 | inactive |
